# Source: PubChem BioAssay (NCATS)
# Results filed as inconclusive are left out. A call without a number means that no potency is given here. Values without a mark were called inactive. Active and inactive are the calls of the source. Calls follow the shape of the dose curve; as a rule, active = well fitted inhibition curve with a large enough effect; inconclusive = small, poorly fitted or top-dose-only effect; inactive = no such curve, though single readings can be large or run the other way.
# Target: Cytochrome P450 3A7 (Homo sapiens) (UniProt P24462)
# Assay: Cytochrome P450 family 3 subfamily A member 7 (CYP3A7) small molecule antagonists: luciferase biochemical qHTS assay (AID 1963596); also: nearly all actives have a fitted effect of over 40% in size
# Conditions: P450-Glo CYP3A7 enzyme luminescence, 1 h; series mostly up to 57.4 µM
# Summary of the method: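 In this luminescent screen, enzyme and proluciferin substrate meet test compound for 10 min before NADPH regeneration solution drives a 1 h room-temperature reaction; detection reagent halts turnover and luminescence is read 20 min later.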
# Potency is read from the fitted curve at half-maximal effect.
# Sequence of Cytochrome P450 3A7 (Homo sapiens) (P24462 whole entry, looked up): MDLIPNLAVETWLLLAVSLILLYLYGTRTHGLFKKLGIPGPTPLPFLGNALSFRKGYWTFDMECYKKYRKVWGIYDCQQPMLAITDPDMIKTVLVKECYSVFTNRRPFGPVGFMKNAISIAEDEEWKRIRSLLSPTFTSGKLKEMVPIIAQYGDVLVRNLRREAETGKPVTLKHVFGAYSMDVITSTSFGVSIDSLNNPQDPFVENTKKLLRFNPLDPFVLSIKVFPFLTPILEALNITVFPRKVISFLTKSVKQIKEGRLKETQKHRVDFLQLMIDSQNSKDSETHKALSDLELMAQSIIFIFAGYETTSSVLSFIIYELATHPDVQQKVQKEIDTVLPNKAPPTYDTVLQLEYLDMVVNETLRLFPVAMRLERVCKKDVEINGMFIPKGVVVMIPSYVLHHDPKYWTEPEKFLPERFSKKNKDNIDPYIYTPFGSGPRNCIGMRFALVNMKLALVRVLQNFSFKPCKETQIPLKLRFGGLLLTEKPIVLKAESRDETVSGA
Structure (SMILES),Potency,"activity change, negative = inhibition"
CC1(C)OC[C@H](NC(=O)Nc2ccc(Br)cc2Br)[C@H](c2ccccc2)O1,inactive,
Cc1ncc(C[n+]2csc(CCO)c2C)c(N)n1,inactive,
CCC(=C(c1ccc(OCCN2CCCC2)cc1)c1ccc(OCCN2CCCC2)cc1)c1ccccc1,,0% [at 11.5 µM]
COc1ccc(NC(=O)c2ccc(-c3ccc(C(=N)N)cc3C)cc2)cc1N1CCN(C)CC1,inactive,
CCCCCCCCCCCCCCCCCC[N+](C)(C)CCC[Si](OC)(OC)OC,inactive,
Cc1cc(Nc2ccc(NC(=O)c3ccc(Nc4ccnc5ccccc45)cc3)cc2)nc(N)n1,inactive,
COc1ccc(NC(=O)c2ccc(-c3ccc(C(N)=O)cc3C)cc2)cc1N1CCN(C)CC1,inactive,
CCCCCCCCNC(C)C(O)c1ccc(SC(C)C)cc1 (stereo not given),inactive,
CCOc1ccc(NC(=O)Cn2cc(C(=O)c3cccs3)c3ccccc32)cc1,inactive,
NC(=O)C[C@H](N)C(=O)O,inactive,
CCCCC(CC)COC(=O)CC(C(=O)OCC(CC)CCCC)S(=O)(=O)O (stereo not given),inactive,
O=C1CSc2ccccc2N1Cc1cccc(C(F)(F)F)c1,inactive,
CN(C)CC1CCOC1(c1ccccc1)c1ccccc1 (stereo not given),inactive,
Nc1ncnc2c1c(-c1ccc(Cl)cc1)nn2-c1cccc(-c2cnnn2Cc2cccc(-c3ccccc3)c2)c1,inactive,
CC[C@H]1OC(=O)C[C@@H](O)[C@H](C)[C@@H](O[C@@H]2O[C@H](C)[C@@H](O[C@H]3C[C@@](C)(O)[C@@H](O)[C@H](C)O3)[C@H](N(C)C)[C@H]2O)[C@@H](CC=O)C[C@@H](C)C(=O)/C=C/C(C)=C/[C@@H]1CO[C@@H]1O[C@H](C)[C@@H](O)[C@@H](OC)[C@H]1OC,inactive,
Nc1nc(=O)n([C@@H]2CS[C@H](CO)O2)cc1F,inactive,
COc1ccc(NC(=O)Cn2ccn(-c3ccc(C)c(C)c3)c(=O)c2=O)cc1Cl,inactive,
COc1ccc(CNC(=O)c2nc(SCc3ccccc3F)ncc2Cl)cc1,inactive,
CCC(=O)O,inactive,
COc1ccc(C(=O)NC(c2ccc(Cl)cc2)c2cc(Cl)c3cccnc3c2O)cc1 (stereo not given),inactive,

Structure (SMILES),Potency,"activity change, negative = inhibition"
C[C@@H](C(=O)O)c1ccc(-c2ccccc2)c(F)c1,inactive,
CC(=O)Nc1nc2c(Oc3cc(-c4ccc(C(F)(F)F)cc4)ncn3)cccc2s1,26.8 µM (active),
CC(=O)NC[C@H]1CN(c2ccc(N3CCSCC3)c(F)c2)C(=O)O1,inactive,
NCc1c[nH]c(=S)n1C1CCc2c(F)cc(F)cc2C1 (stereo not given),15.1 µM (active),
C=C(C)[C@H]1CC=C(C)CC1,inactive,
CN[C@H](CC(C)C)C(=O)N[C@H]1C(=O)N[C@@H](CC(N)=O)C(=O)N[C@H]2C(=O)N[C@H]3C(=O)N[C@H](C(=O)N[C@H](C(=O)O)c4cc(O)cc(O)c4-c4cc3ccc4O)[C@H](O)c3ccc(c(Cl)c3)Oc3cc2cc(c3O[C@@H]2OC(CO)[C@@H](O)[C@H](O)[C@@H]2O[C@H]2C[C@](C)(N)[C@H](O)[C@H](C)O2)Oc2ccc(cc2Cl)[C@H]1O (stereo not given in full),inactive,
Cn1nnc(-c2ccc(-c3ccc(N4C[C@H](CO)OC4=O)cc3F)cn2)n1,inactive,
O=C(O)C1CN(Cc2ccc(-c3nc4cc(Cc5ccccc5F)ccc4s3)c(F)c2)C1,,-6.84% [at 11.5 µM]
CCC[C@H](N[C@@H](C)C(=O)N1[C@H](C(=O)O)C[C@@H]2CCCC[C@@H]21)C(=O)OCC,inactive,
CCOC(C)OCC,inactive,
CO/N=C(\C(=O)N[C@@H]1C(=O)N2C(C(=O)O)=C(COC(C)=O)CS[C@H]12)c1csc(N)n1,inactive,
NCC1OC(OC2C(N)CC(N)C(OC3OC(CO)C(O)C(N)C3O)C2O)C(N)CC1O (stereo not given),inactive,
CC(CCC(=O)O)C1CC[C@H]2C3[C@H](O)C[C@@H]4C[C@H](O)CCC4(C)[C@H]3C[C@H](O)C12C (stereo not given in full),inactive,
CC(NC(=O)CCc1nc2ccccc2c(=O)[nH]1)c1ccccc1 (stereo not given),inactive,
CC1(C)CC1C(=O)NC(=CCCCCSCC(N)C(=O)O)C(=O)O (stereo not given),inactive,
O=C(OCCO)c1ccccc1O,inactive,
N#Cc1c[nH]c2c(C(=O)N3CCN(CCc4ccc(F)cc4)CC3)cccc12,inactive,
O=C(Cn1c(=O)n(-c2ccc(Cl)cc2)c(=O)c2oc3ccccc3c21)Nc1ccccc1,inactive,
C[C@@H]1CN(Cc2ccccc2)C[C@H]1c1nc2c(cnn2C2CCOCC2)c(=O)[nH]1,inactive,
c1ccc(-n2cnnn2)cc1,inactive,
